Rows were chosen to be rich in hits. Some 6.1% of all compounds tested hit in one or more screens of this group.
D3 antag: D3 dopamine receptor (human) antagonism; D3R cells, DiscoveRx beta-arrestin luminescence, antagonist mode; stronger effect = lower value; max response, negative = inhibition, %; hit rate 2.5% among 360,000; P35462; in the data active = max response below about -50%; inconclusive = no clear call, values can overlap the other calls
Target sequence (P35462 whole entry, looked up): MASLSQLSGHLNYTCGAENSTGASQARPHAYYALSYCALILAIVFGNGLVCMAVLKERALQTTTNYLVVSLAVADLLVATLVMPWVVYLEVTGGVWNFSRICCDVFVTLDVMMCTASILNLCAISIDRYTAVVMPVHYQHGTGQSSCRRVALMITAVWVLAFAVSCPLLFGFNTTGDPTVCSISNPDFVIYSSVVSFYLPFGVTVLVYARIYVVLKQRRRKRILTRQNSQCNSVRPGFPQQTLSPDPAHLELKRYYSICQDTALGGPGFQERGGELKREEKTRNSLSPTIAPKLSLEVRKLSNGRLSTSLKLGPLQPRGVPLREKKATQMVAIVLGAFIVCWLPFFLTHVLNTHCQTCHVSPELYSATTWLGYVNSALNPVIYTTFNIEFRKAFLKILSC
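Cells expressing the human receptor were seeded at 1500 cells/well, incubated overnight at 37 degrees C in 5% CO2, then exposed to library compounds with dopamine controls for 90 minutes at 37 degrees C before luminescent detection.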
D3 ag: agonists of human D3 dopamine receptor; P35462; D3R DiscoveRx beta-arrestin cells, luminescence, 90 min; max activation, %; hit rate 0.58% among 410,000; in the data active = max activation above about 30%
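Agonist mode: compounds and dopamine controls were applied to plated cells for 90 min at 37 degrees C after an overnight attachment at 1500 cells/well. Luminescent read-out followed 30 - 60 minutes at room temperature with DiscoveRx detection reagent.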
D1 PAM: potentiators of human D1 dopamine receptor. P21728. HEK293 TREx D1 cells, calcium flux, dopamine EC20 potentiation. potentiation, % at 10 µM. hit rate 0.036% among 360,000; in the data active = potentiation above about 30%
D1 ag: activates the human D1 dopamine receptor. P21728. HEK293 T-REx D1 cells, calcium flux, agonist mode. activation, % at 2 µM. hit rate 1% among 360,000. AID 504660; in the data active = activation above about 30%
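Agonism was scored from calcium flux recorded over 180 s (1 read/s) after pintool compound addition, following a 10-cycle baseline. Cells were inducible force-coupled HEK293 TREx D1, plated overnight at 30 C and loaded with no-wash calcium dye.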
D1 antagonist: blocks dopamine activation of the human D1 receptor; hit rate 3.2% among 360,000; activity change, negative = inhibition, % at 10 µM; HEK293 TREx D1 cells, calcium flux, dopamine EC80; stronger effect = lower value; AID 504652; in the data active = activity change below about -30%
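HEK293 T-REx cells expressing inducible, force-coupled D1 receptor; no-wash Ca dye, 30–90 min RT. Cmpd → 180 s read at 1 Hz → EC80 DA → 180 s read.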
A number is an active result; n = inactive; u = inconclusive; x = no result given.

SMILES	D3 antag	D3 ag	D1 PAM	D1 ag	D1 antagonist
CCNC(=O)N(CC)C[C@H]1N[C@@](Cc2ccccc2)(C(=O)OC)[C@H]2C(=O)N(C)C(=O)[C@@H]12	n	46	x	x	x
COC(=O)c1cc(Cl)c(NC(=O)c2ccc(C(C)(C)C)cc2)cc1OC	n	70	n	n	n
CC(=O)c1c(C)oc2ccc(OCc3ccccc3)cc12	n	n	n	n	n
Cc1nn(Cc2ccc(C(=O)Nc3ccccc3C(F)(F)F)o2)c(C)c1Br	n	n	n	n	-65.1
O=C(NNC(=O)c1cccs1)c1cccnc1	n	n	n	n	-54
Nc1ccc(C(=O)N/N=C\c2cc(N=Nc3cccc4ccccc34)ccc2O)cc1	-95	n	n	n	n
C=CCc1cc(Cl)ccc1OCCNCCCOC	-59	n	n	n	n
CCOC(=O)Nc1ccc2c(c1)N(C(=O)CCN1CCN(C)CC1)c1ccccc1S2	n	n	n	n	n
COC(=O)Oc1c(Br)c(=O)oc2ccccc12	-82.2	n	x	x	x
O=C1CC(c2nc3ccccc3n2CCC2CCCCC2)CN1c1ccccc1Cl (configuration not stated)	x	n	n	n	n
CCCc1cc(C(=O)Nc2cccc3ccccc23)n(C)n1	n	n	n	n	n
O=C(c1ccco1)n1nc(-c2ccccc2)nc1SCc1ccccc1	n	n	n	n	n
O=C(CCc1ccccc1)N/N=C/c1cc(Br)ccc1O	n	n	n	n	-43
Cc1ccn2c(Nc3c(C)cccc3C)c(-c3ccsc3)nc2c1	x	n	n	n	n
COc1cnc(-c2ccccn2)nc1Sc1ccccc1Cl	-68.1	n	n	32.3	n
Cn1c(=O)c2c(nc(CN3CCOCC3)n2CCCc2ccccc2)n(C)c1=O	n	n	n	n	n
O=C1NC(=S)S/C1=C/c1ccc(N2CCOCC2)o1	n	n	n	n	n
COC(=O)c1ccc(C(=O)OC)c(NC(=O)c2ccc(-c3ccccc3)s2)c1	x	n	n	n	n
CCc1ccc2c(c1)C(c1ccc([N+](=O)[O-])cc1)=NNC(c1ccc(F)cc1)=N2	n	n	n	n	-39.7
COc1cc(/C=N/N2CCN(Cc3ccc(Cl)cc3)CC2)cc(Br)c1O	n	n	n	n	n
COCCn1c(CCC(=O)Nc2ccc(OC)c(OC)c2)nc2cccnc21	x	n	n	n	n
CN1CCN(c2ccc(NC(=O)CSc3ccccc3)cc2F)CC1	u	n	n	n	-53
CCOC(=O)c1c(NC(=O)CN2CCN(C(=O)c3ccco3)CC2)sc(C)c1C	n	n	n	125.7	-31.7
Cc1ccc(S(=O)(=O)c2nnn3c2nc(NC(C)C)c2cc(Cl)ccc23)cc1C	x	n	n	n	-52
CO[C@@H]1CN(C)C(=O)c2cc(NC(=O)NC3CCCCC3)ccc2OC[C@@H](C)N(CCc2ccccc2)C[C@H]1C	n	n	x	x	x
SMILES	D3 antag	D3 ag	D1 PAM	D1 ag	D1 antagonist
O=C(Nc1cccc(C(=O)N2CCN(c3ccc(F)cc3)CC2)c1)c1nsc2ccccc12	x	n	n	n	n
Cc1ccc(NC(=S)NNC(=O)Nc2ccccc2)cc1	-51.8	n	n	n	n
Cc1ccc(NC(=S)N2CCCC(c3nc4ccc(C)cc4[nH]3)C2)c(C)c1 (configuration not stated)	n	n	n	n	-31
Cc1c(-c2ccc(Cl)cc2)c(=O)oc2c(CN3CCN(CCO)CC3)c(O)ccc12	x	n	n	n	n
C=CC(=O)N1C/C(=C/c2ccc(F)cc2)C(=O)/C(=C\c2ccc(F)cc2)C1	-61.2	n	x	x	x
Fc1ccc(-c2nnc(CN3CCN(c4ccccn4)CC3)o2)cc1	x	80.1	n	n	n
O=C(NC(=O)N1CCCc2ccccc21)c1ccccc1	n	n	n	n	n
Cc1nnc(N=c2ssnc2Cl)o1	-82.5	n	n	n	x
COc1cc(Cl)c(C)cc1NC(=O)c1cnn(-c2ccc(F)cc2F)c1C1CCN(C(=O)OC(C)(C)C)CC1	x	n	n	n	-41
Cc1ccc2c(c1)N(C(=O)CCC(=O)N1CCCCC1)CCO2	n	n	n	n	n
O=C(NCc1ccccc1Cl)c1ccc(NC(=O)c2nsc3ccccc23)cc1	x	n	n	n	n
O=C(NC1CC1)c1cc2cc(Br)ccc2s1	n	n	n	n	-32.0
CCOc1ccc(OCc2cccc(C(=O)Nc3ccc(CN4CCCCC4)cc3)c2)cc1	n	n	n	38	-30
CN(C)CCCN(C(=O)c1ccc(S(=O)(=O)N(C)Cc2ccccc2)cc1)c1nc2cc3c(cc2s1)OCO3	n	n	n	n	-55.3
COc1ccc(Nc2oc(-c3cccs3)nc2C#N)cc1	n	n	n	n	-43
COc1ccc(CCN(C)C/C=C/c2ccccc2[N+](=O)[O-])cc1OC	-60	n	n	n	n
COCCn1c(CNC(=O)c2ccc(C)cc2)nc2cccnc21	x	n	n	n	n
O=C(NCCN1CCOCC1)C1CCN(S(=O)(=O)N2CCCC2)CC1	n	n	n	n	n
COc1cc(-c2nnc(-c3ccco3)o2)ccc1OCc1ccccc1	n	30	n	n	n
COc1ccc(OC)c(NC(=O)CCN2CCCCC2)c1	n	n	n	n	n
O=C(Cn1ncc2ccsc2c1=O)N1CCN(c2ccccc2F)CC1	x	n	n	n	n
COc1ccccc1CNC(=O)CCC1N=C2c3ccccc3N=C(SCc3ccc(C)cc3C)N2C1=O (configuration not stated)	x	n	n	n	n
COc1cc(-c2nc(-c3cccc(C)c3)no2)cc(OC)c1OC	n	58.1	n	n	n
COC(=O)c1c(C)sc(-c2c(-c3ccc(F)cc3)[nH]c3[nH]c(=O)[nH]c(=O)c23)c1O	x	n	n	131	n
Cc1nc2c(-c3ccc(F)cc3)c(C)nn2c(C)c1CCC(=O)NCc1cccc(Cl)c1	x	n	n	n	-39
Cc1ccc(S(=O)(=O)c2nnn3c2nc(NCc2ccc4c(c2)OCO4)c2sccc23)cc1C	x	n	n	n	n
O=C(O)CC1Sc2ccccc2NC1=O (configuration not stated)	n	n	n	n	n
Cc1ccc(SCc2cn3c(C)csc3n2)cc1	-53	n	n	n	n
CCCCCCCC/C=C\CCCCCCCCN	x	n	x	x	x
COc1ccc(OC)c(CN2CCN(Cc3ccc(OC)c(OC)c3OC)CC2)c1	u	n	x	x	x

Screening results (PubChem BioAssay)
